# Screens: PubChem BioAssay, The Scripps Research Institute Molecular Screening Center
# Sampled rows, rich in hits. Any-hit rate of the full collection: about 4.1%.
# DAX1 inh-1: DAX1 (NR0B1) inhibitors on StAR promoter, primary screen, cell-based, luminescence, SF-1 (NR5A1), full-length DAX-1 | HEK293T StAR-luciferase reporter, SF-1/DAX-1 repression relief | inhibition, % at 6.8 µM | 370,000 compounds, 1.1% hits | AID 652010, 2013;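 active = inhibition above the mean over all tested compounds plus 3 SD, cut at about 3.6% in these data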;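 also: 0% = DAX-1 cells with DMSO and 100% = cells lacking DAX-1 with DMSO; higher inhibition means more luminescence from relief of DAX-1 repression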
# hgDAF-12 ag: H. glycines DAF-12 receptor agonists, primary screen, cell-based, luminescence, HEK293, GAL4 fusion, UAS-luciferase. Nuclear hormone receptor DAF-12 (Heterodera glycines), GAL4 fusion. activation, % at 6.8 µM. 370,000 compounds, 1.8% hits. HEK293 GAL4-hgDAF12 UAS-luciferase reporter, agonist luminescence; normalized to butyrate control;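 active = activation above a cutoff set at the mean of all screened compounds plus 3 SD, cut at about 10% in these data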;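 also: 0% = DMSO wells and 100% = sodium butyrate wells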
# ssDAF12 agonist: S. stercoralis DAF-12 nuclear receptor activators, primary screen, cell-based, luminescence, HEK293, GRIP1 co-expression, lit1-tk-luc. Nuclear hormone receptor DAF-12 (Strongyloides stercoralis). activation, % at 6.8 µM. HEK293 ssDAF-12/GRIP1 lit1-tk-luc reporter; % of 3 µM dafachronic acid response. 370,000 compounds, 1% hits;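 active = activation above the mean over all tested compounds plus 3 SD, cut at about 0.9% in these data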;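 also: 0% = DMSO-only wells and 100% = 3 µM delta7-dafachronic acid wells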
# hcDAF-12 act: H. contortus DAF-12 nuclear receptor activators, primary screen, cell-based, luminescence, HEK293, lit1-tk-luc reporter | HEK293 hcDAF-12 lit1-tk-luc reporter; 0% DMSO, 100% Δ7-dafachronic acid | activation, % at 6.8 µM | 370,000 compounds, 1.4% hits;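 active = activation above the mean of all tested compounds plus 3 SD, cut at about 5.5% in these data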;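 also: 100% = response to 3 µM Δ7-dafachronic acid high control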
# DAX1 inh-2: DAX1 (NR0B1) inhibitors, primary screen, cell-based, HEK293, Gal4-DAX1, luciferase luminescence | Nuclear receptor subfamily 0 group B member 1 (Homo sapiens), P51843 | HEK293 Gal4-DAX1 luciferase reporter | inhibition, % at 6.75 µM | 340,000 compounds, 0.99% hits;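 active = inhibition above the mean over all tested compounds plus 3 SD, cut at about 4.2% in these data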;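 also: 0% = DAX1-transfected cells with DMSO and 100% = empty-vector control cells with DMSO; inhibition shows as a rise in luminescence from relieved DAX1 repression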
# Target sequence (P51843 207-470 limits assumed): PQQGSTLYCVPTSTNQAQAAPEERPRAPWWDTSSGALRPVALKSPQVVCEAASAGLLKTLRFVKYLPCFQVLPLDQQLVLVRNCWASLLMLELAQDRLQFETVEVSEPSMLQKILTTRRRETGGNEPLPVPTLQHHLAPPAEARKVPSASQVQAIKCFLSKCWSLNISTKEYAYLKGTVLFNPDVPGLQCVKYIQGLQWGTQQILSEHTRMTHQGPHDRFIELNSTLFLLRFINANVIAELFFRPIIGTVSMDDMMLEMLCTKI
# * marks the source's active call; other numbers are inactive results; . = no result given.
SMILES,DAX1 inh-1,hgDAF-12 ag,ssDAF12 agonist,hcDAF-12 act,DAX1 inh-2
O=C(NCCCn1ccnc1)C(=O)Nc1ccccc1,1,1,-2,0,0
COc1cccc(NC(=O)CN(C)CC(=O)Nc2ccc3c(c2)OCO3)c1,1,-2,-1,-2,-1
COc1cccc(NC(=O)Cn2cc3c(n2)CCCCC3)c1,0,-2,-1,0,-1
CN[C@H]1C[C@H]2c3[nH]c4cccc(-c5ccc6c(c5)OCO6)c4c3CCN2C[C@H]1[C@H](C)O,0,1,-2,-1,.
Cc1cc(C)c(NC(=O)C2CCCN2C)c(C)c1 (configuration not stated),0,2,-1,1,8.0*
COC(=O)[C@H](C(C)C)N1Cc2nnn(Cc3ccc(C)cc3)c2-c2ccccc2S1(=O)=O,-1,3,0,-3,.
CCOC(=O)c1sc2nc3c(SCCC(=O)O)cc(C(=O)c4cc(OC)ccc4O)cn3c(=O)c2c1C,-1,5,-1,-1,-1
O=C(/C=C/c1ccc([N+](=O)[O-])cc1)N1CCN(c2ccccc2F)CC1,1,3,-1,0,5.2*
CCOC(=O)c1sc(NC(=O)c2ccco2)nc1C,1,-1,-1,2,1
COC(=O)Nc1ccc(C)c(NC(=O)OC)c1,0,0,-1,6.4*,-1
COc1ccc(-c2nnc(SCC(=O)Nc3ccccc3OC)o2)cc1,4.3*,7,0,1,2
CCOC(=O)C1=C(COC(=O)c2cccc(N(C)C)c2)NC(=O)NC1C (configuration not stated),4.2*,5,0,1,0
COc1ccc(Cc2c(-c3ccc(F)cc3)nc3c4ccccc4ccn23)c(C)c1,1,3,1,6.0*,.
Cc1ccc(NC(=O)c2sc3nc(CCl)[nH]c(=O)c3c2C)c(C)c1,3.7*,3,-1,2,-1
CN(CC(=O)Nc1cccc(F)c1)C(=O)CCCc1cccs1,1,0,-2,-2,0
COc1ccc(NC(=O)C(c2cc3c(cc2[N+](=O)[O-])OCO3)N(C)Cc2ccccc2)cc1 (configuration not stated),0,3,1,5.8*,0
C/C(=N\Nc1nc(-c2ccccc2)cs1)c1cccs1,-1,-2,0,2,0
CCn1c(SCC(=O)Nc2nc(-c3ccc(C)cc3)cs2)nnc1-c1ccccc1,1,1,-2,1,0
CCCCN(CC)CCCNC(=O)c1cc2c(=O)n(CC)c3ccccc3c2s1,1,0,-1,2,4.7*
Cc1ccc(C=Nn2c(-c3n[nH]c4c3CCC4)n[nH]c2=S)o1,1,2,-1,-1,.
CCn1c(SCc2nc3ccccc3s2)nnc1-c1cccs1,0,9,0,5,1
O=C(Nc1ccc(NC(=O)C2CC2)nc1)c1ccco1,1,4,0,-1,1
CC1=C(C(=O)OCC(C)C)C2(O)C(=O)c3ccccc3C2(O)N1 (configuration not stated),0,-5,-1,0,3
O=C(N/N=C/c1ccc([N+](=O)[O-])o1)c1ccc2c(c1)OCO2,-6,-13,-2,-6,-3
CC1C/C(=N/NC(=O)c2cccc(F)c2)c2ccc(O)cc2C1 (configuration not stated),0,13*,-1,3,2
SMILES,DAX1 inh-1,hgDAF-12 ag,ssDAF12 agonist,hcDAF-12 act,DAX1 inh-2
COc1ccc(NC(=O)CN(C)C(=O)Cc2ccc(S(=O)(=O)N3CCOCC3)s2)cc1,4.4*,-5,-1,2,0
COC(=O)[C@]12C[C@H](CC(=O)NCCc3ccccc3OC)C(=O)N(Cc3ccccc3)C1=C[C@H](C(C)(C)C)O[C@@H]2C,-1,0,-1,-1,.
O=C1/C(=C/c2cccs2)Cc2ccccc21,0,5,-1,1,-1
Cc1ccc(C)c(N(C(=O)c2csnn2)C(C(=O)NC2CCCCC2)c2cccnc2)c1 (configuration not stated),0,-2,-1,2,4.4*
O=[N+]([O-])c1ccc2nc(C(O)C(O)c3nc4ccc([N+](=O)[O-])cc4[nH]3)[nH]c2c1 (configuration not stated),0,5,1.0*,2,2
COc1ccc(/C(C#N)=C/c2ccccn2)cc1,1,12*,0,4,1
Cc1cc(C(=O)NNC(=O)c2sccc2C)c(C)o1,4.3*,3,0,1,1
CCC(CC)C(=O)Nc1cccc(/C(C)=N\NC(=O)c2ccc(C)s2)c1,0,2,-1,0,1
Cc1ccc2nc(-c3ccccc3)cn2c1,-1,-7,-2,-2,-6
O=C(c1cccc(Oc2ccccc2)c1)N1CCC(Oc2cccnc2)CC1,-1,-4,-2,-2,.
Oc1ccc2ccccc2c1CNc1ccccc1,0,5,1.7*,3,-1
Cc1cccc(-c2nc(NCCCN(C)C)c3ccccc3n2)c1,0,0,1.1*,1,0
CCCCCC(=O)NC1CCCCN(Cc2cccc(Cl)c2)C1=O (configuration not stated),0,-3,-1,-1,.
N#Cc1ccccc1NCCCN1CCC(C(O)(c2ccccc2)c2ccccc2)CC1,0,1,-1,4,.
O=C(O)C1C2C=CC(C2)C1C(=O)NCc1ccco1 (configuration not stated),0,2,-1,-1,-1
CCCc1cc(=O)[nH]c(SCc2nc3ccccc3s2)n1,1,3,0,6.0*,0
Cc1nn(-c2ccccc2)c2sc(C(=O)NC3CCCc4ccccc43)cc12 (configuration not stated),1,-2,-1,0,.
Cc1ccc(NC(=O)Cc2c[nH]c3ccccc23)cc1S(=O)(=O)N1CCCCCC1,0,3,-1,6.2*,0
COc1cccc(NC(=O)CN(C)C(=O)c2cc3c(s2)CCCC3)c1,3.7*,3,0,4,1
COc1ccc(NC(=O)CSc2nnc(-c3cccs3)o2)cc1Cl,-2,1,-2,-2,.
Cc1cccc(N2Cc3ccc(Br)cc3C2)c1,1,6,0,6.5*,4
CC(=O)Nc1ncc(N=Nc2cccc(C(F)(F)F)c2)s1,0,1,0,-1,-1
COc1ccc(-c2csc(NC(=O)c3ccoc3C)n2)cc1,2,11*,-2,1,2
